According to PubChem BioAssay AID2551 (National Center for Advancing Translational Sciences (NCATS), 2010):
Hit rate of the full screen: of about 310,000 compounds, about 17,000 (5.5%) were called active. Where a call stands in place of a potency, no number is given. Not shown: some 11% with an inconclusive outcome. The sample holds actives, similar compounds and a random draw of the others, so the mix is not that of the screen. A number with no mark means an inactive call. The call rests on the fitted dose curve; in most records, active means well fitted inhibition curve with a large enough effect; inconclusive means small, poorly fitted or top-dose-only effect, or effect the other way; inactive means no such curve, though single readings can be large or run the other way.

These compounds were tested against Nuclear receptor ROR-gamma (Mus musculus) (UniProt P51450) (assay: qHTS for inhibitors of ROR gamma transcriptional activity). Conditions: Drosophila S2 Gal4-RORgamma UAS-luciferase reporter, 20 h; series mostly up to 53.6 µM.
In short: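 Luciferase reporter read in Schneider cells carrying Gal4-RORγ (mouse) and UAS-Photinus luciferase; cells given compound 1 h before 700 uM copper sulfate induction, then incubated 20 h at ambient temperature.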
Further: nearly all actives have a fitted effect of over 60% in size.
Potency means the concentration at half of the fitted maximal effect.

Nuclear receptor ROR-gamma (Mus musculus), sequence (P51450 whole entry, looked up, the tested form may be a part): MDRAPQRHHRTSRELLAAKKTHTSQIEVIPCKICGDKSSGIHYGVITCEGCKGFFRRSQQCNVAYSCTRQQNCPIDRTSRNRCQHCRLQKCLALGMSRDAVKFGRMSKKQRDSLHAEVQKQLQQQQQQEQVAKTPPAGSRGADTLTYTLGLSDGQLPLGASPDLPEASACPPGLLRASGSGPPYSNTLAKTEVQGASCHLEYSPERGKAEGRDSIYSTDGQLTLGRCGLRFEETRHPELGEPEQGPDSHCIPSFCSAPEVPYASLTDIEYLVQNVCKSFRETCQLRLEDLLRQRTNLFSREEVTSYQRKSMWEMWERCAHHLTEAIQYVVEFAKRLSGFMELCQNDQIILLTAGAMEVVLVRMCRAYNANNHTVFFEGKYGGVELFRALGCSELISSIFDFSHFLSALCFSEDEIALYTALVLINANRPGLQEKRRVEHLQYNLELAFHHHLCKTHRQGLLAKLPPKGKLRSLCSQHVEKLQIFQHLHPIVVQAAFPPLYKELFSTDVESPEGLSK

Row | Compound | Potency | activity change, negative = inhibition
1 | COc1ccc(/C=N/NC(=O)c2cccc(C(F)(F)F)c2)cc1 | 12.6 µM (active) | 
2 | Cn1c(=O)n(C)c2cc(/C=N/NC(=O)c3cccc(Br)c3)ccc21 | inactive | 
3 | Cc1cccc(NC(=S)Nc2ccc(Br)cc2)c1 | 7.08 µM (active) | 
4 | COC(=O)c1sc(-c2ccc(C(C)(C)C)cc2)cc1NC(=O)/C=C/C(=O)O | 12.6 µM (active) | 
5 | Cc1onc(-c2ccccc2)c1C(=O)Nc1ccccc1C#N | inactive | 
6 | COCCCNC(=S)NC(=O)c1ccccc1 | 12.6 µM (active) | 
7 | CCOC(=O)C1=C(C)Nc2nc3ccccc3n2C1c1cccs1 (centres undefined) | 5.62 µM (active) | 
8 | COc1ccc(-c2oc3ncnc(NCCCO)c3c2-c2ccc(OC)cc2)cc1 | inactive | 
9 | Cc1ccc(N(C(=O)c2snc(C(N)=O)c2N)C(C(=O)NCC2CCCO2)c2c[nH]c3ccccc23)cc1 (centres undefined) | inactive | 
10 | CCN(CC(=O)Nc1cccc(S(N)(=O)=O)c1)Cc1nc2ccccc2c(=O)[nH]1 | 2.82 µM (active) | 
11 | Cc1nc(-c2ccc(Cl)cc2)sc1C(=O)NN | inactive | 
12 | COc1cccc(NC(=O)N2CCC(NC(=O)C(Cc3cccc(C)c3)NC(C)=O)CC2)c1 (centres undefined) | inactive | 
13 | CCc1nnc(NC(=O)c2nc3nccc(C)n3n2)s1 | inactive | 
14 | CC(=O)Nc1ccc(S(=O)(=O)N2CCC(C(=O)NC3CC3)CC2)cc1 | inactive | 
15 | Cc1ccc(-c2ccnc3[nH]n(-c4ccccc4)c(=O)c23)cc1 | inactive | 
16 | FC(F)(F)Oc1ccc(NC(=S)NCc2ccccc2)cc1 | 7.08 µM (active) | 
17 | COc1cc(/C=N/NC(=O)c2ccoc2C)ccc1OCCN1CCCCC1 | inactive | 
18 | COc1cc(C(=O)N[C@@H](C)C(=O)NCc2ccco2)cc(OC)c1OC | inactive | 
19 | CN(Cc1ccccc1)C(=O)CSc1nc2ccccc2[nH]1 | inactive | 
20 | COCCCNC(=O)Cn1cc(/C=C(\C#N)C(=O)N2CCN(c3ccccc3)CC2)c2ccccc21 | inactive | 
21 | Cc1sc2nc(SCCO)n(-c3ccccc3)c(=O)c2c1C | inactive | 
22 | Cc1ccc(C(=O)N2CC(=O)Nc3ccc(F)cc3C2c2ccc(F)cc2)cc1 (centres undefined) | inactive | 

Row | Compound | Potency | activity change, negative = inhibition
23 | COc1ccc(CSc2nnnn2-c2ccc(O)cc2)cc1F | inactive | 
24 | CS(=O)(=O)Nc1ccccc1N=C(c1ccccc1)c1ccccc1 |  | -31.1% [at 1.91 µM]
25 | COc1ccc(C(=O)Nc2nncs2)c(OC)c1 | inactive | 
26 | Cc1nc2cc(C(F)(F)F)ccc2n1CCNc1nc(-c2cc(Cl)c(N)c(Cl)c2)cs1 | 17.8 µM (active) | 
27 | COc1cc(C2C3=C(CCCC3=O)OC3=C2C(=O)CCC3)ccc1OCC(=O)Nc1ccccc1 | inactive | 
28 | O=C1CCC(C(=O)N2CCN(c3ccccc3Cl)CC2)CN1CC1CCCCC1 (centres undefined) | inactive | 
29 | O=C1CCCCN1CCCC(=O)N1CCCC(Nc2ccc(F)cc2)C1 (centres undefined) | inactive | 
30 | Cc1ccc(NC2=C(Cl)C(=O)OC2OC(=O)c2ccccc2C)cc1 (centres undefined) | inactive | 
31 | COc1ccc(C(=O)NC2=NCCS2)c(OC)c1 | 11.2 µM (active) | 
32 | COc1ccc(C(=O)O)cc1S(=O)(=O)NCc1cccnc1 | inactive | 
33 | COC(=O)c1sc(=S)n(-c2ccc(Cl)cc2)c1C | inactive | 
34 | COc1ccc(OC)c(CCNC(=O)CCn2ccc3cc(S(=O)(=O)N4CCCC4)ccc32)c1 | inactive | 
35 | CN(C)CCn1c(=S)[nH]c2ccc(Cl)cc2c1=O | 10 µM (active) | 
36 | CC1=C(C(=O)OCC2CCCCC2)C(c2ccc(F)cc2)NC(=O)N1 (centres undefined) | inactive | 
37 | COCC1CCN(C(=O)C2CCC(=O)N(CC3CCCCC3)C2)CC1 (centres undefined) | inactive | 
38 | COc1ccc(C(=O)Nc2ccc(NC(=O)C(C)C)nc2)cc1 | inactive | 
39 | COc1cc(-n2c(C)nc3cc(C(=O)NCc4ccco4)ccc32)cc(OC)c1OC | inactive | 
40 | Cc1cccc(S(=O)(=O)N2CN(CC3CCCO3)c3nc4ccccc4nc32)c1 (centres undefined) | inactive | 
41 | O=C(NCc1ccncc1)NC12CC3CC(CC(C3)C1)C2 | inactive | 
42 | CCCC(=O)N(CCc1ccccc1)Cc1nc2ccccc2c(=O)[nH]1 | inactive | 
43 | COc1ccc(Nc2ncnc3sc(C)cc23)cc1 | inactive | 
44 | Cc1c(NC(=O)/C=C/C(=O)O)cccc1[N+](=O)[O-] | inactive | 

Row | Compound | Potency | activity change, negative = inhibition
45 | COc1ccccc1C(=O)NC(=S)NC12CC3CC(CC(C3)C1)C2 | inactive | 
46 | COc1ccc(CN2CCCC(N3CCc4ccccc4C3)C2)c(O)c1 (centres undefined) | inactive | 
47 | CSc1ccc(NC(=O)/C=C/C(=O)O)cc1 | 0.0794 µM (active) | 
48 | COc1ccccc1NC(=O)[C@H](COCc1ccccc1)NC(=O)OC(C)(C)C | inactive | 
49 | COC(=O)CCc1ccccc1S(=O)(=O)N(CCC(=O)OC)Cc1ccccc1 | inactive | 
50 | O=C(Cc1ccccc1F)NC1CCSc2ccccc21 (centres undefined) | inactive | 
51 | COc1ccc(NC(=O)C2CCC(CNC(=O)[C@@H]3Cc4ccccc4CN3)CC2)cc1 (some centres undefined) | inactive | 
52 | CCn1c(NCCc2ccc(OC)c(OC)c2)nc2c1c(=O)n(C)c(=O)n2C | inactive | 
53 | Cc1noc(C)c1CSCC(=O)N(CCC(C)C)c1c(N)n(Cc2ccccc2)c(=O)[nH]c1=O | inactive | 
54 | Cc1c(Cl)c([N+](=O)[O-])nn1CC(=O)NCCCN1CCOCC1 | inactive | 
55 | O=C(NCc1ccco1)/C(=C/c1cccc([N+](=O)[O-])c1)NC(=O)c1ccco1 | inactive | 
56 | Cc1nc(=O)c(-c2ccccc2)c(C)n1-c1ccc(Br)cc1 | inactive | 
57 | Cn1nnc(NC(=S)NC(=O)c2ccccc2)n1 | 3.55 µM (active) | 
58 | Cc1ccc(CN(Cc2cccnc2)C(=S)Nc2cccc(Cl)c2C)cc1 | 3.98 µM (active) | 
59 | O=C(NCCCn1ccnc1)c1cc(Br)c(Br)s1 | inactive | 
60 | CC1CC(c2ccccc2)n2nc(NC(=O)c3cccs3)nc2N1 (centres undefined) | 14.1 µM (active) | 
61 | CCOC(=O)CNC(=O)/C(=C\c1ccc(F)cc1)NC(=O)c1ccccc1 | inactive | 
62 | O=c1[nH]nc(CSCc2ccccc2Cl)[nH]1 | inactive | 
63 | CC(=O)N1c2ccc(S(=O)(=O)N3CCCC(C(=O)Nc4cccc(Cl)c4)C3)cc2CC1C (centres undefined) | inactive | 
64 | CCc1nc2cccnc2n1-c1ccc(C(=O)O)cc1 | inactive | 
65 | Cc1ccnc(NC(=O)c2ccco2)n1 | inactive | 
66 | CC(=O)Nc1ccc(OCC(=O)NCc2ccc(C)cc2)cc1 | inactive | 

Row | Compound | Potency | activity change, negative = inhibition
67 | CCCN1C2CCCC1CC(NC(=O)c1cccc(OC)c1)C2 (centres undefined) | inactive | 
68 | Cc1cccc(NC(=S)NCCc2ccc(Cl)cc2)c1C | 5.62 µM (active) | 
69 | CCOc1cccc(-c2nnc(SCC(=O)NC3CC3)n2C)c1 | inactive | 
70 | S=c1[nH]ccn1-c1ccc(Cl)cc1 | 3.55 µM (active) | 
71 | CCOc1cc(/C=C/c2nc3ccccc3c(=O)[nH]2)cc(Br)c1OC | inactive | 
72 | Cc1nc2ccccc2cc1O | inactive | 
73 | COc1ccc(C(=O)N2CCCC(C(=O)c3ccccc3OC)C2)cc1OC (centres undefined) | inactive | 
74 | Cc1cccc(C(=O)c2cccc(C)c2)c1 | inactive | 
75 | O=C(CSc1nc(C2CC2)nc2ccccc12)Nc1cccc(O)c1 | inactive | 
76 | O=c1c2ccccc2[nH]c(=S)n1CCN1CCC(=C(c2ccc(F)cc2)c2ccc(F)cc2)CC1 | 11.2 µM (active) | 
77 | COc1cc(CO)ccc1OCC(=O)Nc1cccc2ccccc12 | inactive | 
78 | COc1ccc2c(CC(=O)N3CCc4cc(OC)c(OC)cc4C3)coc2c1 | inactive | 
79 | COc1ccc2nc(NC(=O)[C@@H]3CCCN3C(=O)c3cccs3)sc2c1 | inactive | 
80 | O=c1[nH]c(=S)[nH]c2[nH]c(=S)[nH]c12 | inactive | 
81 | O=c1oc2ccccc2cc1-c1csc(Nc2ccc(O)cc2)n1 | inactive | 
82 | COc1cc(Cl)c(C)cc1NC(=O)CN1CCCCCC1 | inactive | 
83 | CCN(CC)CCCNC(=O)c1c(O)c2cc(F)cc3c2n(c1=O)C(C)CC3 (centres undefined) | inactive | 
84 | CCOC(=O)CCNC(=O)N1CCCC(C(=O)c2ccccc2SC)C1 (centres undefined) | inactive | 
85 | O=C(O)c1cc(S(=O)(=O)N(Cc2ccccc2)c2cccc(C(F)(F)F)c2)ccc1Cl | inactive | 
86 | CCOC(=O)c1c(NC(=O)c2ccc(N3CCOCC3)c([N+](=O)[O-])c2)sc(C)c1C | inactive | 
87 | CCC1Sc2ccc(S(=O)(=O)CCC(=O)NCc3cccs3)cc2NC1=O (centres undefined) | inactive | 
88 | COC(=O)c1ccc(CSc2ccc3nnc(-c4ccccc4)n3n2)o1 | 10 µM (active) | 

Row | Compound | Potency | activity change, negative = inhibition
89 | COc1ccc(C(=O)Nc2ccccc2C(=O)N2CCN(c3ccccc3)CC2)cc1 | inactive | 
90 | CCOc1c(Cl)cc(/C=N/O)cc1OC | inactive | 
91 | COC(=O)c1cccc(C(=O)N2CCC(CCC(=O)NCc3ccc(F)cc3)CC2)c1 | inactive | 
92 | O=C(NCc1ccccc1)C(c1ccccc1)N(C(=O)c1csnn1)c1ccc(F)cc1 (centres undefined) | inactive | 
93 | CC1=CC(C)(C)Nc2ccc(OC(=O)CN3C(=O)C4CCCCC4C3=O)cc21 (centres undefined) | 4.47 µM (active) | 
94 | CC(=O)Oc1ccc(-c2nc3c(C)cccc3c(=O)o2)cc1 | inactive | 
95 | NC(=O)c1ccccc1NC(=O)c1ccccc1F | inactive | 
96 | COc1cccc(/C=C2/SC(=S)N(CC(=O)NC3C=CS(=O)(=O)C3)C2=O)c1 (centres undefined) | inactive | 
97 | Cc1ccnc(N2CCCC(C(=O)NC3CC3)C2)n1 (centres undefined) | inactive | 
98 | Cc1cc(C)cc(NC(=S)NCCc2c[nH]c3ccccc23)c1 | 7.08 µM (active) | 
99 | CCOC(=O)c1c(C)[nH]c(C)c1S(=O)(=O)N(C)CC(=O)Nc1ccccc1C | inactive | 
100 | CC(=O)Oc1ccc(N(C(C)=O)S(=O)(=O)c2ccc3ccccc3c2)cc1Br | inactive | 
101 | CCN1C(=NCCc2cccnc2)N[C@@H](c2ccccc2)C(C(=O)OC)=C1C | inactive | 
102 | S=C(NCCCc1ccccc1)Nc1ccc(Br)cc1 | 8.91 µM (active) | 
103 | O=c1cc(-c2ccccc2)nc(N2CCCCC2)[nH]1 | inactive | 
104 | COCCCNC(=S)NNC(=O)C(O)(c1ccccc1)c1ccccc1 | inactive | 
105 | CCC(=O)c1ccc(OC(=O)/C=C/c2cc(OC)c(OC)c(OC)c2)cc1 | inactive | 
106 | CSc1nc(C)cc(SC(C(C)=O)C(=O)Nc2ccccc2)n1 (centres undefined) | 8.91 µM (active) | 
107 | COc1ccc(C(=O)Nc2ccccc2C(=O)N/N=C/c2ccccc2OC)cc1 | 15.8 µM (active) | 
108 | COc1cc(/C=N/NC(=O)Cc2ccccc2)cc(OC)c1OC | inactive | 
109 | CCCCCn1c(=O)c(C(=O)OCC)c(Cl)c2ccccc21 | inactive | 
